Experimental data from PubChem BioAssay AID493170 (National Center for Advancing Translational Sciences (NCATS), 2011).
Records with an inconclusive call do not appear. A call without a number means that no potency is given here. Calls of active or inactive are those of the source. Calls follow the shape of the dose curve; as a rule, active = well fitted inhibition curve with a large enough effect; inconclusive = small, poorly fitted or top-dose-only effect, or effect the other way; inactive = flat fitted curve, though single readings scatter.

molecular target: Ubiquitin carboxyl-terminal hydrolase 2 (Homo sapiens) (UniProt O75604); test: Ub-rhodamine 110 based assay for inhibitors Ubiquitin-specific Protease USP2a; details: USP2a Ub-rhodamine110 cleavage, fluorescence; series mostly up to 38.3 µM; also: nearly all actives have a fitted effect of over 50% in size
In short: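 5 nM USP2a preincubated with compounds for 30 min at RT in 20 mM Tris-HCl pH 8.0, 2 mM CaCl2, 2 mM beta-mercaptoethanol, 0.05% CHAPS. Cleavage of 150 nM Ub-rhodamine 110 read kinetically (Ex 485/Em 531) for 7 min.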
Potency is read from the fitted curve at half-maximal effect.

Ubiquitin carboxyl-terminal hydrolase 2 (Homo sapiens), sequence (O75604 whole entry, looked up): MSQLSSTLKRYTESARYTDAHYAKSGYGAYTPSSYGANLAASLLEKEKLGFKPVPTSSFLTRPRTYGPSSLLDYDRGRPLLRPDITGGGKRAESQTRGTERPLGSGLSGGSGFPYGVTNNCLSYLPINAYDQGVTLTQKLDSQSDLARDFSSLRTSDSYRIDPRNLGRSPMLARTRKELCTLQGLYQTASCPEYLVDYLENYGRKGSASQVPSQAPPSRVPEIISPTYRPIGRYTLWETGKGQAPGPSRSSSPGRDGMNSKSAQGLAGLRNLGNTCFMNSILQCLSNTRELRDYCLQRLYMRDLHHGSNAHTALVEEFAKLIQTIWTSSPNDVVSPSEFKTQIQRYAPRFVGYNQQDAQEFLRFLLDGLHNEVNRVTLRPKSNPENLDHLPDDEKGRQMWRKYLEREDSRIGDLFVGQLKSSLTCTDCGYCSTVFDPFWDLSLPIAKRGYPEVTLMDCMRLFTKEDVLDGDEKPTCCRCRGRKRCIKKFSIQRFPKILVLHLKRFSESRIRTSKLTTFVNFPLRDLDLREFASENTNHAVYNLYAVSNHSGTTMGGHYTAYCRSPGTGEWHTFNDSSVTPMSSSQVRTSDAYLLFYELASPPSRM

SMILES | Potency
CCOC(=O)c1c(NC(C)=O)sc2c1CCCNC2=O | inactive
CC(NC(=O)COc1ccccc1-c1ccccc1)c1ccccc1 (centres undefined) | inactive
CCCNC(=O)NCc1ccc(N2CCCC2=O)cc1 | inactive
Cc1noc(/C=C/c2ccco2)c1S(=O)(=O)N1CCC(C(=O)N2CCc3ccccc3C2)CC1 | 7.94 µM (active)
CC1CCN(CC(O)COc2cccc(F)c2)CC1 (centres undefined) | inactive
Cc1cnc(N)c2c(=O)oc3ccccc3c12 | inactive
Cc1cc(=O)oc(C)c1C(=O)NCCc1ccccc1 | inactive
COCCN1Cc2cccc(C(=O)N3CCN(c4cc(C)ccc4C)CC3)c2C1=O | inactive
C[C@H](CO)N1C[C@H](C)[C@@H](CN(C)S(=O)(=O)c2cn(C)cn2)Oc2ccc(NC(=O)Cn3cnnn3)cc2C1=O | inactive
O=C(c1ccco1)N1CCN(C(c2cccs2)c2sc3ncnn3c2O)CC1 (centres undefined) | inactive
Cn1c(SCc2nc3ccccc3s2)nnc1-c1cccs1 | inactive
Cc1cc(N2CCC(C(=O)NC3CC3)CC2)nc(-c2ccccc2)n1 | inactive
O=C(O)/C=C/c1ccc(S(=O)(=O)Nc2ccccc2C(=O)Nc2ccc(F)cc2)cc1 | inactive
Cn1c(C(=O)NCCN2CCOCC2)cc2c(=O)n(C)c3ccccc3c21 | inactive
CCOC(=O)CN1C(=O)S/C(=C/c2ccc(O)c([N+](=O)[O-])c2)C1=O | inactive
O=C(O)CCn1c(C2CCCCC2)nc2ccccc21 | inactive
Cc1[nH]c2ccccc2c1C(c1ccccn1)c1c(C)[nH]c2ccccc12 | inactive
Cc1ccc(Nc2cc(C)nc(NCc3ccccc3)n2)cc1 | inactive
CCCNC(=O)CS(=O)Cc1nc(-c2ccccc2C)oc1C (centres undefined) | inactive
CCCc1nc(SCC(N)=O)[nH]c(=O)c1CC | inactive

SMILES | Potency
COc1cc(C(=O)OCC(=O)Nc2c(F)c(F)c(F)c(F)c2F)cc(OC)c1OC | inactive
C=CCn1c(Br)nc2c1c(=O)n(C)c(=O)n2C | inactive
COc1ccc(C(=O)C[N+]2(C)CCOCC2)cc1 | inactive
Cc1c(C(=O)NCc2c(F)cc(F)cc2F)oc2ccc(S(=O)(=O)N3CCOCC3)cc12 | inactive
CCOC(=O)N1CCN(C(=O)CN(c2ccc(C)c(C)c2)S(=O)(=O)c2ccccc2)CC1 | inactive
CCC(C)(C)n1nnnc1C(c1ccc(C)cc1)N1CCCC1 (centres undefined) | inactive
CC(C)(C)C1C=C(Sc2ccccc2)C(=O)O1 (centres undefined) | inactive
O=[N+]([O-])c1cc(-c2nnc(Nc3ccccc3)c3ccccc23)ccc1N1CCOCC1 | inactive
CCOC(=O)N1CCN(C(=O)c2cc3c(ccc4ccccc43)oc2=O)CC1 | inactive
Cc1ccc(SCC(=O)NCC(C)C)cc1 | inactive
C=CCNCCOCCOc1ccccc1-c1ccccc1 | inactive
C=CC[C@H](CC(=O)OC(C)(C)C)C(=O)OC[C@@H]1CCCN1C(=O)[C@H](CC=C)CC(=O)N[C@H](CO)Cc1ccccc1 | inactive
O=c1c2c3nc4ccccc4nc3n(Cc3ccccc3)c2ncn1Cc1ccco1 | 11.2 µM (active)
c1coc(CNC2CCCCCCC2)c1 | inactive
Cn1nc(CC(=O)NCc2ccc(F)cc2)c2ccccc2c1=O | inactive
CC1CCN(c2ccc3c(c2)S(=O)(=O)c2cccc(C(=O)NC4CC4)c2C3=O)CC1 | inactive
CC(C)OCCCNC(=O)c1c(N)n(/N=C/c2ccccn2)c2nc3ccccc3nc12 | inactive
CC(C)c1ccc(C2=C(O)c3ccccc3C(=O)C2=O)cc1 | inactive
Cc1ccc(N=C2NC(=O)/C(=C/C=C/c3ccco3)S2)cc1 | 7.08 µM (active)
